Screening data as filed in PubChem BioAssay.
Sampled rows, rich in hits. Any-hit rate of the full collection: about 21%.
Cycloheximide cs = counter-screen for Shiga toxin inhibitors: cycloheximide protein synthesis inhibition. AID 2314. hit rate 12% among 300,000. cell reporter, cycloheximide protein synthesis inhibition counterscreen. max response, %; in the data active = max response mostly above about 13%, no sharp cut-off; inactive = mostly below about 14%; also: read at 38.3 µM for the half of the compounds with a filed dose
Shiga toxin inh = Shiga toxin inhibition; inhibition, % at 38.7 µM; hit rate 9.2% among 290,000; Vero cells, Shiga toxin protein synthesis inhibition reporter; in the data active = inhibition mostly above about 28%, no sharp cut-off; inactive = mostly below about 43%
Pf growth 96h = P. falciparum growth inhibition at 96 hours. P. falciparum luciferase reporter growth, 96 h. AID 504834. hit rate 6.9% among 320,000. Potency, µM (doses to about 28.7 µM), most hits filed as inhibitors
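P. falciparum expressing integrated firefly luciferase grown in erythrocytes (2% hematocrit, 0.05% parasitemia final) with compounds for 96 hours at 37 C, 5% CO2. Growth inhibition read as loss of luminescence after adding luciferase detection reagent.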
NS1 inh = blocks influenza NS1 protein function; Potency, µM (top dose mostly 46.1 µM); hit rate 0.4% among 270,000; calls by dose curve; also: actives are rising curves; nearly all actives have a fitted effect of over 50% in size
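Compounds were scored for reversing the slow growth caused by influenza A NS1 in S. cerevisiae, measured by optical density at 600 nm. Assay medium contained 2% galactose at pH 6.0; NS1-free yeast of the same strain were the positive control.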
Sm TGR inh = S. mansoni TGR enzyme inhibition; Q962Y6; purified TGR, DTNB reduction, TNB absorbance 405 nm; Potency, µM (titrated, usually from 114 µM), hits mostly inhibitors; hit rate 3% among 360,000; also: nearly all actives have a fitted effect of over 60% in size
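TGR 20 nM + NADPH 100 uM (dispensed conc.), cpd preinc 15 min RT; start with NADPH (500 uM addition) then DTNB (15 mM addition). Kinetic TNB absorbance, 405 nm filter. Four-parameter Hill fit across titration.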
Pf growth 48h = inhibits P. falciparum growth in the first generation, 48 h; P. falciparum luciferase growth in erythrocytes, 48 h; Potency, µM (top dose mostly 28.7 µM), most hits filed as inhibitors; hit rate 5.9% among 310,000
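Luminescence readout; reporter = integrated firefly luciferase in P. falciparum. RBC culture at 2% hematocrit, 0.1% parasitemia final, 37 C/5% CO2; decreased signal taken as growth inhibition.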
Hits are given with their value; 0 = inactive; ? = inconclusive; - = no result shown; ! = not active in a repeat; [ ] = dose if it differs, or a comment. Unless noted, calls follow the shape of the dose curve; as a rule, active = well fitted curve in the direction sought with a large enough effect; inconclusive = small, poorly fitted or top-dose-only effect, or another doubt; inactive = no such curve, though single readings can be large; an effect the other way counts as inactive or inconclusive.

SMILES | Cycloheximide cs | Shiga toxin inh | Pf growth 96h | NS1 inh | Sm TGR inh | Pf growth 48h
Cc1ccc2cc(CN(Cc3nnnn3C3CCCC3)C3CCCCC3)c(=O)[nH]c2c1C | 36 | 70 | ? | 0 | 0 | 0
C(=N\n1cnnc1)/c1ccc(N2CCOCC2)cc1 | 0 | 0 | 0 | 0 | 0 | 0
O=C(NNC(=O)c1cccs1)c1ccc(Cl)c([N+](=O)[O-])c1 | 0 | 0 | 0 | 0 | 0 | 0
Cc1ccc(-c2nnc(-c3ccc4c(c3)OCO4)o2)cc1 | 45.6 | 101.1 | 0 | 0 | 0 | 0
CCOC(=O)N/N=C/c1cc(C)n(-c2ccccc2)c1C | 35 | 71 | ? | 0 | 0 | ?
C=CCN1C(=O)C(Cc2ccc(OC)cc2)S/C1=N/N=C/c1ccco1 (centres undefined) | 0 | 0 | ? | 0 | 40µM | 9.3µM
Cc1ccccc1NC(=O)c1ccc2ccccc2c1 | 30 | 92 | 0 | 0 | 0 | 0
O=C(Nc1ccccc1)N(Cc1ccc(Cl)cc1)CC(O)C(F)(F)F (centres undefined) | 0 | 0 | 0 | 0 | 0 | 14.7µM
Cc1ccc2cc(/C=N/NC(=O)c3ccccc3[N+](=O)[O-])c(Cl)nc2c1 | 0 | 0 | 0 | - | 0 | 0
Cc1ccc(S(=O)(=O)CCC(=O)NCCN2C(=O)S/C(=C\c3ccccc3)C2=O)cc1 | 16 | 0 | ? | 0 | 0 | 0
Cc1ccc(CNC(=O)NCc2noc3ccc(C)cc23)cc1 | - | - | - | - | 0 | -
Cc1ccc(-c2nn3c(C)nnc3c3ccccc23)cc1S(=O)(=O)N1CCN(CCO)CC1 | 0 | 0 | ? | 0 | 0 | ?
COC(=O)C1CCN(C(=O)Cc2ccc(Br)cc2)CC1 | 28 | 66 | 0 | 0 | 0 | 0
CCn1c(COc2cccc(C)c2C)nnc1SCC(=O)Nc1cc(C)on1 | 0 | 0 | 0 | 0 | 0 | 0
O=C(COc1ccccc1C(=O)NCc1ccncc1)Nc1ccc(Br)cc1 | 0 | 0 | ? | - | 0 | ?
Cc1[nH]c2ccc(F)cc2c1CCNC(=O)c1cc2cc(Cl)ccc2oc1=O | - | - | - | - | 0 | -
CCN(CC)S(=O)(=O)c1ccc(Nc2cc(C)nc3ncnn23)cc1 | 0 | 0 | ? | 0 | 0 | 15µM
Cc1ccc(NC(=O)Cn2nnc(C(=O)NCc3cccs3)c2N)cc1F | 0 | 0 | 0 | 0 | 0 | 0
Cc1ccc(-c2nc3ccccc3c(=O)n2-c2c(C)n(C)n(-c3ccccc3)c2=O)cc1 | 0 | 0 | 0 | 0 | 0 | 0
COc1ccc(C2Nc3ccccc3C(=O)N2NC(C)=O)cc1OC (centres undefined) | 0 | 0 | 0 | - | 0 | 0
CC(C)CC(=O)NC(=S)NNC(=O)c1ccc(NC(=O)C2CCCCC2)cc1 | 0 | 0 | 13µM | 0 | 0 | ?
Cc1sc(NC(=O)c2ccccc2)c(C#N)c1-c1ccccc1 | 43 | 26 | 4.1µM | 0 | 0 | 0
COC(=O)c1n[nH]c2ccccc12 | 0 | 0 | - | 0 | 0 | 0
Nc1ccc(C(=O)O)c(O)c1 | 0 | 0 | ? | 0 | 3.5µM! | 0
CCn1ncc(-c2csc(N)n2)c1C | 25.9 | 0 | ? | - | 0 | 0
SMILES | Cycloheximide cs | Shiga toxin inh | Pf growth 96h | NS1 inh | Sm TGR inh | Pf growth 48h
CCCCCCCn1c(=N)n(CC(O)c2ccco2)c2ccccc21 (centres undefined) | 0 | 0 | ? | 0 | 0 | 4.1µM
COc1ccc(CN(C)CC2CCCN(CCc3ccc(F)cc3)C2)c(OC)c1OC (centres undefined) | 0 | 0 | 0 | 0 | 0 | ?
COC(=O)c1ccc(CO/N=C2\CCCc3nonc32)cc1 | 44.0 | 0 | 0 | - | 0 | 0
COCCNc1nc2c(c(=O)n(C)c(=O)n2C)n1Cc1c(F)cccc1Cl | - | - | - | - | 0 | -
COc1ccccc1-c1nc(C(=O)NCC2CCCO2)cc2c1[nH]c1ccccc12 (centres undefined) | 0 | 0 | 8.28µM | 0 | 0 | 9.28µM
Cc1ccc(NC(=O)Nc2ccc3c(c2)OCO3)cc1F | 73 | 90 | 0 | 0 | 0 | 0
CC(=O)c1cccc(-n2c(=O)c3c4c(sc3n(Cc3ccccc3Cl)c2=O)CN(C(C)=O)CC4)c1 | - | - | - | - | 0 | -
CCOc1ccc(C(=O)Nc2ccc(S(=O)(=O)Nc3nc(C)cc(C)n3)cc2)cc1OC | - | - | - | - | 0 | -
O=C(c1ccc(Br)o1)N1CCN(Cc2ccccc2Cl)CC1 | 0 | - | ? | 0 | ? | 11.7µM
O=[N+]([O-])c1cnc2ccccc2c1 | 0 | 0 | ? | 0 | 0 | 0
Cc1nc(Sc2ccccc2)c(C#N)c(C)c1[N+](=O)[O-] | 0 | 0 | ? | 0 | 0 | 7.38µM
O=C(CN1CCCc2ccccc21)N/N=C/c1ccc(F)cc1F | 0 | 0 | ? | 0 | 0 | ?
CC1=C(C(=O)OCCc2ccccc2)C(c2ccsc2)NC(=O)N1C (centres undefined) | 0 | 0 | 0 | 0 | 0 | 0
Clc1ccc(-c2nc(NCCCN3CCOCC3)c3ccccc3n2)cc1 | 0 | 0 | ? | 0 | 0 | ?
COc1ccc(/C=C(\NC(=O)c2ccc(C)cc2)C(=O)Nc2ccc(C(=O)O)cc2)cc1 | 31 | 0 | ? | 0 | 0 | 0
CCCN(CCC)C(=O)CC(c1ccccc1)c1ccc(C)cc1O (centres undefined) | 0 | 0 | ? | 0 | 0 | -
COc1ccc(C(=O)N2CCN(C(=O)c3ccco3)CC2)cc1 | 0 | 0 | ? | 0 | 0 | 0
CCC(C)N1C(=O)/C(=C/c2c(NCCCOC(C)C)nc3c(C)cccn3c2=O)SC1=S (centres undefined) | 0 | 0 | ? | 0 | 0 | 1.17µM
CSc1ccc(NC(=O)c2cccnc2)cc1C#N | 0 | 50.7 | 0[5.75 µM] | - | 0 | 0
O=c1cc2oc3cc(O)c(O)cc3c(-c3ccccc3O)c-2cc1O | 0 | 0 | 3.7µM | 0 | 8.91µM | 4.15µM
COc1ccc(/C=N/NC(=O)c2ccco2)cc1OCc1ccccc1 | 19.2 | 42.5 | ? | 0 | 0 | 8.28µM
Cc1ccc(C(=O)Nc2cc(-c3nc4ncccc4o3)ccc2C)c(C)c1 | - | - | - | - | 0 | -
CCOC(=O)C1CCCN(CCC(=O)Nc2cccc(F)c2)C1 (centres undefined) | 0 | 0 | 0 | 0 | 0 | 0
Cn1c(N)c(C(=O)COC(=O)c2ccc(Cl)c(S(=O)(=O)N3CCCC3)c2)c(=O)n(C)c1=O | 0 | 0 | ? | 0 | 0 | 8.28µM
CCc1ccc(OCC(=O)NC2CC(C)(C)NC(C)(C)C2)cc1 | 0 | 0 | 6.6µM | 0 | 0 | ?
NC(=O)C1CCN(Cc2cccc(OCc3ccccc3)c2)CC1 | 0 | 0 | 0 | 0 | 0 | 0
N#Cc1ccc(OCC(O)CN2CCN(C(c3ccccc3)c3ccccc3)CC2)cc1 (centres undefined) | 0 | 0 | 11.7µM | 0 | 0 | ?
